Data taken from PubChem BioAssay AID1159580 (chemical genetic matrix, 2015).
In all, about 5,500 compounds went through this assay and about 2,000 (36%) were called active. Inconclusive results (about 18%) are left out. Cut-off read from the data, not from the text of the source: active = normalized growth mostly below about 0.91 (no sharp cut-off); inconclusive = no clear call, values can overlap the other calls; inactive = mostly above about 0.92. The list shows a part of the results.

Assay: chemical genetic growth profiling, strain panel (AID 1159580);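 note: tested at 20 µM; growth read once vehicle control cultures reached saturation at 30 °C; 1 = growth at the plate median or of vehicle wells; lower values mean less growth of the strain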
Settings: growth OD
[1] = S. cerevisiae deletion strains, locus YAL013W, strain DEP1, stronger effect = lower value
[2] = S. cerevisiae deletion strains, locus YDR150W, strain NUM1, stronger effect = lower value
[3] = S. cerevisiae deletion strains, locus YGR229C, strain SMI1, stronger effect = lower value
[4] = S. cerevisiae deletion strains, locus YNL153C, strain GIM3, stronger effect = lower value
[5] = S. cerevisiae deletion strains, locus YNL322C, strain KRE1, stronger effect = lower value
[6] = S. cerevisiae deletion strains, locus YBR229C, strain ROT2, stronger effect = lower value
[7] = S. cerevisiae deletion strains, locus YDL101C, strain DUN1, stronger effect = lower value
[8] = S. cerevisiae deletion strains, locus YDL134C, strain PPH21, stronger effect = lower value
[9] = S. cerevisiae deletion strains, locus YEL061C, strain CIN8, stronger effect = lower value
[10] = S. cerevisiae deletion strains, locus YGR078C, strain PAC10, stronger effect = lower value
[11] = S. cerevisiae deletion strains, locus YHR030C, strain SLT2, stronger effect = lower value
[12] = S. cerevisiae deletion strains, locus YHR087W, strain rtc3, stronger effect = lower value
[13] = S. cerevisiae deletion strains, locus YJR043C, strain POL32, stronger effect = lower value
[14] = S. cerevisiae deletion strains, locus YJR075W, strain HOC1, stronger effect = lower value
[15] = S. cerevisiae deletion strains, locus YLR039C, strain RIC1, stronger effect = lower value
[16] = S. cerevisiae deletion strains, locus YLR058C, strain SHM2 (second series), stronger effect = lower value
[17] = S. cerevisiae deletion strains, locus YLR085C, strain ARP6, stronger effect = lower value
[18] = S. cerevisiae deletion strains, locus YLR262C, strain YPT6, stronger effect = lower value
[19] = S. cerevisiae deletion strains, locus YML094W, strain GIM5, stronger effect = lower value
[20] = S. cerevisiae deletion strains, locus YMR219W, strain ESC1, stronger effect = lower value
[21] = S. cerevisiae deletion strains, locus YMR263W, strain SAP30, stronger effect = lower value
[22] = S. cerevisiae deletion strains, locus YNL298W, strain CLA4 (second series), stronger effect = lower value
[23] = S. cerevisiae deletion strains, locus YNR030W, strain Alg12, stronger effect = lower value
[24] = S. cerevisiae deletion strains, locus YOL006C, strain TOP1, stronger effect = lower value
[25] = S. cerevisiae deletion strains, locus YPL055C, strain LGE1, stronger effect = lower value
[26] = S. cerevisiae deletion strains, locus YPL241C, strain CIN2, stronger effect = lower value
[27] = S. cerevisiae deletion strains, locus YPR135W, strain CTF4, stronger effect = lower value

Measured: normalized growth

CCS(=O)(=O)Nc1cccc(C(=C2CCCCC2)c2cnc[nH]2)c1
inactive: [1] 0.982 | S. cerevisiae deletion strains, locus YAL040C, strain CLN3, stronger effect = lower value 1 | [2] 1.02 | S. cerevisiae deletion strains, locus YDR363W, strain ESC2, stronger effect = lower value 0.974 | S. cerevisiae deletion strains, locus YER002W, strain NOP16, stronger effect = lower value 1.04 | [3] 1 | [4] 1.03 | S. cerevisiae deletion strains, locus YNL175C, strain NOP13, stronger effect = lower value 1 | S. cerevisiae deletion strains, locus YNL197C, strain WHI3, stronger effect = lower value 1 | S. cerevisiae deletion strains, locus YNL224C, strain SQS1, stronger effect = lower value 1.01 | [5] 0.994 | S. cerevisiae deletion strains, locus YOR083W, strain WHI5 (second series), stronger effect = lower value 1.02

Cc1cc(NS(=O)(=O)c2ccc(NS(=O)(=O)c3cc(C)c(Cl)cc3C)cc2)no1
inactive: [1] 0.991 | [6] 0.994 | [7] 1 | [8] 0.968 | [2] 1.07 | [9] 0.984 | [10] 1.01 | [11] 1.08 | [12] 0.982 | [13] 1.04 | [14] 1.01 | [15] 1 | [16] 0.979 | [17] 0.947 | [18] 1.09 | [19] 0.971 | [20] 0.99 | [21] 1.02 | S. cerevisiae deletion strains, locus YNL128W, strain TEP1, stronger effect = lower value 0.981 | [4] 1.01 | [22] 0.979 | [5] 0.99 | [23] 1.01 | [24] 0.985 | [25] 1.04 | [26] 0.985 | [27] 1.09 | S. cerevisiae strains, strain wild type, stronger effect = lower value 0.974

Cc1cc(NS(=O)(=O)c2ccc(NS(=O)(=O)c3ccc(Cl)cc3)cc2)no1
inactive: [1] 1.03 | [6] 1.02 | [7] 1 | [2] 0.956 | [9] 1.01 | [10] 1 | [3] 1.01 | [11] 1.07 | [12] 0.999 | S. cerevisiae deletion strains, locus YJL187C, strain SWE1, stronger effect = lower value 1.01 | [13] 1.04 | [14] 1.02 | [15] 1.02 | [16] 1 | [17] 0.983 | [18] 1.07 | [19] 0.988 | [20] 1.01 | [21] 0.956 | [4] 1.02 | [22] 1.03 | [5] 1.01 | [23] 1.02 | [24] 1.06 | [25] 0.902 | [26] 0.995 | [27] 1.08

O=c1c2cc(NS(=O)(=O)c3ccc(Cl)cc3)ccc2oc2ncccc12
inactive: [1] 0.979 | [6] 1.02 | [7] 0.988 | [8] 1 | [2] 0.961 | [9] 1.04 | [10] 0.979 | [11] 0.998 | [12] 1.06 | [13] 0.976 | [14] 1.03 | [15] 1.03 | [16] 1.02 | [17] 1.04 | [18] 1.07 | [19] 1.08 | [20] 1.02 | [21] 0.991 | [4] 0.993 | [22] 0.997 | [5] 0.994 | [23] 1.02 | [25] 1.04 | [26] 1.01 | [27] 0.984

Cc1ccc(S(=O)(=O)Nc2ccc(Oc3ccc(F)cc3)cc2)cc1
inactive: S. cerevisiae deletion strains, locus YAR019C, strain CDC15, stronger effect = lower value 0.98 | S. cerevisiae deletion strains, locus YBL105C, strain PKC1, stronger effect = lower value 0.977 | S. cerevisiae deletion strains, locus YBR135W, strain CKS1, stronger effect = lower value 0.983 | S. cerevisiae deletion strains, locus YBR136W, strain MEC1, stronger effect = lower value 0.985 | S. cerevisiae deletion strains, locus YBR160W, strain CDC28, stronger effect = lower value 0.976 | S. cerevisiae deletion strains, locus YDL017W, strain CDC7, stronger effect = lower value 0.985 | S. cerevisiae deletion strains, locus YDL028C, strain MPS1, stronger effect = lower value 0.987 | [7] 0.982 | S. cerevisiae deletion strains, locus YDL108W, strain KIN28, stronger effect = lower value 0.977 | S. cerevisiae deletion strains, locus YDL132W, strain cdc53, stronger effect = lower value 0.974 | S. cerevisiae deletion strains, locus YDL214C, strain PRR2, stronger effect = lower value 0.907 | S. cerevisiae deletion strains, locus YDR052C, strain DBF4, stronger effect = lower value 0.979 | S. cerevisiae deletion strains, locus YDR054C, strain cdc34, stronger effect = lower value 0.975 | S. cerevisiae deletion strains, locus YDR226W, strain ADK1, stronger effect = lower value 0.983 | S. cerevisiae deletion strains, locus YDR477W, strain SNF1, stronger effect = lower value 0.927 | S. cerevisiae deletion strains, locus YER123W, strain YCK3, stronger effect = lower value 0.866 | S. cerevisiae deletion strains, locus YER133W, strain GLC7, stronger effect = lower value 0.93 | S. cerevisiae deletion strains, locus YFL009W, strain cdc4, stronger effect = lower value 0.983 | S. cerevisiae deletion strains, locus YFL029C, strain CAK1, stronger effect = lower value 0.977 | S. cerevisiae deletion strains, locus YFR003C, strain YPI1, stronger effect = lower value 0.979 | S. cerevisiae deletion strains, locus YFR019W, strain FAB1, stronger effect = lower value 0.95 | S. cerevisiae deletion strains, locus YFR028C, strain CDC14, stronger effect = lower value 0.972 | S. cerevisiae deletion strains, locus YGR040W, strain KSS1, stronger effect = lower value 0.915 | S. cerevisiae deletion strains, locus YGR052W, strain FMP48, stronger effect = lower value 0.91 | S. cerevisiae deletion strains, locus YGR092W, strain DBF2, stronger effect = lower value 0.839 | S. cerevisiae deletion strains, locus YHR079C, strain IRE1, stronger effect = lower value 0.876 | S. cerevisiae deletion strains, locus YHR082C, strain KSP1, stronger effect = lower value 0.895 | S. cerevisiae deletion strains, locus YHR205W, strain SCH9, stronger effect = lower value 0.926 | S. cerevisiae deletion strains, locus YIL147C, strain SLN1, stronger effect = lower value 0.992 | S. cerevisiae deletion strains, locus YJL095W, strain BCK1, stronger effect = lower value 0.9 | S. cerevisiae deletion strains, locus YJL128C, strain PBS2, stronger effect = lower value 0.946 | S. cerevisiae deletion strains, locus YJL157C, strain FAR1, stronger effect = lower value 0.908 | S. cerevisiae deletion strains, locus YJR016C, strain ILV3, stronger effect = lower value 0.981 | S. cerevisiae deletion strains, locus YJR066W, strain TOR1 (second series), stronger effect = lower value 0.892 | S. cerevisiae deletion strains, locus YJR066W, strain TOR1, stronger effect = lower value 0.968 | S. cerevisiae deletion strains, locus YKL048C, strain ELM1, stronger effect = lower value 0.934 | S. cerevisiae deletion strains, locus YKL067W, strain YNK1, stronger effect = lower value 0.905 | S. cerevisiae deletion strains, locus YKL101W, strain HSL1, stronger effect = lower value 0.887 | S. cerevisiae deletion strains, locus YKL193C, strain SDS22, stronger effect = lower value 0.978 | S. cerevisiae deletion strains, locus YKL203C, strain TOR2, stronger effect = lower value 0.979 | S. cerevisiae deletion strains, locus YLR133W, strain CKI1, stronger effect = lower value 0.916 | S. cerevisiae deletion strains, locus YLR403W, strain SFP1, stronger effect = lower value 0.914 | S. cerevisiae deletion strains, locus YML070W, strain DAK1, stronger effect = lower value 0.868 | S. cerevisiae deletion strains, locus YMR001C, strain CDC5, stronger effect = lower value 0.986 | S. cerevisiae deletion strains, locus YMR205C, strain PFK2 (second series), stronger effect = lower value 0.918 | S. cerevisiae deletion strains, locus YMR277W, strain FCP1, stronger effect = lower value 0.985 | S. cerevisiae deletion strains, locus YNL006W, strain LST8, stronger effect = lower value 0.996 | S. cerevisiae deletion strains, locus YNL020C, strain ARK1, stronger effect = lower value 0.898 | S. cerevisiae deletion strains, locus YNL161W, strain CBK1, stronger effect = lower value 0.978 | S. cerevisiae deletion strains, locus YNL183C, strain NPR1, stronger effect = lower value 0.836 | S. cerevisiae deletion strains, locus YNL207W, strain RIO2, stronger effect = lower value 0.985 | S. cerevisiae deletion strains, locus YNL222W, strain SSU72, stronger effect = lower value 0.969 | S. cerevisiae deletion strains, locus YNL307C, strain MCK1 (second series), stronger effect = lower value 0.873 | S. cerevisiae deletion strains, locus YOL078W, strain AVO1, stronger effect = lower value 0.978 | S. cerevisiae deletion strains, locus YOL136C, strain PFK27, stronger effect = lower value 0.88 | S. cerevisiae deletion strains, locus YOR061W, strain CKA2, stronger effect = lower value 0.898 | S. cerevisiae deletion strains, locus YOR119C, strain RIO1, stronger effect = lower value 0.981 | S. cerevisiae deletion strains, locus YOR231W, strain MKK1, stronger effect = lower value 0.849 | S. cerevisiae deletion strains, locus YOR329C, strain SCD5, stronger effect = lower value 0.983 | S. cerevisiae deletion strains, locus YPL031C, strain PHO85, stronger effect = lower value 0.913 | S. cerevisiae deletion strains, locus YPL153C, strain RAD53, stronger effect = lower value 0.862 | S. cerevisiae deletion strains, locus YPL204W, strain HRR25, stronger effect = lower value 0.896 | S. cerevisiae deletion strains, locus YPL209C, strain IPL1, stronger effect = lower value 0.979 | S. cerevisiae deletion strains, locus YPR025C, strain CCL1, stronger effect = lower value 0.984 | S. cerevisiae deletion strains, locus YPR106W, strain ISR1, stronger effect = lower value 0.965 | S. cerevisiae deletion strains, locus YPR111W, strain DBF20, stronger effect = lower value 0.953 | S. cerevisiae deletion strains, strain NNK1, stronger effect = lower value 0.969 | S. cerevisiae deletion strains, strain TSCII, stronger effect = lower value 0.98
active: [11] 0.767 | S. cerevisiae deletion strains, locus YLR113W, strain HOG1, stronger effect = lower value 0.739 | S. cerevisiae deletion strains, locus YPL256C, strain CLN2, stronger effect = lower value 0.815
